Vaccinia Venus: inhibitors of vaccinia virus (Venus reporter) | Vaccinia virus Venus reporter expression, fluorescence | Potency, µM (series often up to 36.5 µM), inactives show at the highest dose activity change, negative = inhibition, most hits filed as inhibitors | 330,000 compounds, 0.46% hits; calls by dose curve; tested in A549 cells; also: potency is read from the fitted curve at half-maximal effect; nearly all actives have a fitted effect of over 30% in size
HCV inhibitor: inhibitors of hepatitis C virus infection; Huh7.5.1 HCVcc-Cre infection, luciferase reporter, 44 h; Potency, µM (titrated, usually from 41.8 µM), for inactives: at the top dose activity change, negative = inhibition, hits mostly inhibitors; 340,000 compounds, 3.4% hits; active = well fitted inhibition curve with a large enough effect; inconclusive = small, poorly fitted or top-dose-only effect, or another doubt; inactive = no such curve, though single readings can be large or run the other way; also: potency is read from the fitted curve at half-maximal effect
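Luciferase read-out (15 sec integration) after a 15 min room-temperature substrate step quantifies HCVcc-Cre infection. Cells, 1,000 per well, had compound added 4 h post-plating, then virus at ~0.5 moi, and were cultured 44 h.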
HCMV inh: human cytomegalovirus inhibition. HFF cells, HCMV-luciferase reporter, 72 h; stronger effect = lower value. 410,000 compounds, 4.5% hits. activity change, negative = inhibition, % at 57.5 µM. AID 1259415; in the data active = activity change below about -60%; inconclusive = no clear call, values can overlap the other calls; inactive = above about -39%
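Two-dose cell screen: HFF monolayers treated with compounds and infected with luciferase-expressing HCMV at 1 PFU/cell, 72 h at 37C, then lysed for luciferase measurement.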
FMDV antiviral: antivirals against foot and mouth disease virus. FMDV antiviral cell-based qHTS. Potency, µM (doses to about 57.9 µM), inactives show top-dose activity change, negative = inhibition, usual class: inhibitors. 410,000 compounds, 1.2% hits. AID 1159524; calls by dose curve; tested in HEK293T cells; also: read-out not given here; potency is read from the fitted curve at half-maximal effect; nearly all actives have a fitted effect of over 45% in size
Vaccinia mCherry: inhibitors of vaccinia virus infection (mCherry reporter signal) | Vaccinia virus mCherry reporter infection, fluorescence | Potency, µM (top dose mostly 36.5 µM), without a hit: top-dose activity change, negative = inhibition, most hits filed as inhibitors | 310,000 compounds, 0.63% hits | AID 720579; calls by dose curve; tested in A549 cells; also: potency is read from the fitted curve at half-maximal effect; nearly all actives have a fitted effect of over 35% in size
* hit, by the source's call; i = inactive; ? = inconclusive; · = no result given; ! = a repeat was not active; [ ] = remark or other dose. Sampled rows, rich in hits. Any-hit rate of the full collection: about 7.3%. % is scaled to controls: 0 for no effect and ±100 for the full control effect.

SMILES | Vaccinia Venus | HCV inhibitor | HCMV inh | FMDV antiviral | Vaccinia mCherry
Cc1ccccc1OCCCC(=O)Nc1nccs1 | -22% | 11µM* | ? | · | -23%
CN1CC(=O)N(CC(=O)NCc2ccc3c(c2)OCO3)C1=O | -9% | 14% | -102* | 1% | i
COc1ccc(CNc2ncnc3cc(Cl)ccc23)cc1OC | -25% | ? | -70* | ? | -15%
OCC[N+]1(CCc2ccccc2)CCOCC1 | -5% | · | · | · | i
N#Cc1ccc(-c2ccc(OCC(=O)Nc3cccnc3)cc2)cc1 | -15% | ? | -69* | ? | -11%
COc1ccc2nc(C)cc(SCC(=O)N/N=C/c3ccc(O)c(O)c3)c2c1 | -7% | ? | ? | ? | -26%
O=C(NCCCN1CCOCC1)C(=O)N/N=C/c1c(Cl)cccc1Cl | 8% | 8% | -39 | 20% | -4%
COc1ccc(C2CC(C(F)(F)F)n3nc(C(=O)NCc4c(C)nn(C)c4C)c(Cl)c3N2)cc1 (stereo unspecified) | ? | ? | -86* | · | ?
COc1cc(-c2cc(OC)c3c(C)oc(C)c3c(=O)c2)ccc1OC(=O)c1ccccc1Cl | 8% | · | 362 | ? | -17%
COc1ccccc1C(=O)Nc1nnc(SCc2cc(=O)c3cc(Cl)ccc3[nH]2)s1 | -16% | · | 9 | 21% | -2%
CC(C)NC1=C(Cl)C(=O)c2ccccc2C1=O | ? | ? | ? | -1% | ?
CCOC(=O)c1c(-c2ccccc2)csc1NC(=O)c1cc(-c2cccc(OC)c2)on1 | 1% | · | -2 | 0% | 3%
COc1ccccc1NC(=O)Cn1c(=O)n(Cc2cccs2)c(=O)c2cccnc21 | -18% | · | -64* | -14% | -13%
O=S(=O)(Nc1ccc2c(c1)OCCO2)c1cccc2nsnc12 | 0% | 26% | -68* | ? | i
COc1ccc(-c2nc3sc(CCNC(=O)c4ccc(C(C)(C)C)cc4)c(C)n3n2)cc1 | -5% | · | 47 | 30% | -4%
CCC(=O)NC(c1ccc(OC)c(OC)c1)c1cc(Cl)c2cccnc2c1O (stereo unspecified) | ? | ? | -110* | -16% | 11µM*
CCC1(CC)NC(=O)N(CC(=O)NCc2ccc3c(c2)OCO3)C1=O | -10% | -1% | -20 | -2% | -12%
COc1ccc(N2CCN(C(=O)Oc3ccc([N+](=O)[O-])cc3)CC2)cc1 | -3% | · | 5 | ? | i
COc1ccc(C(=O)C(=O)N2CCN(c3ccccc3F)CC2)cc1 | -4% | · | -68* | -4% | -15%
O=C(Nc1ccc2c(c1)N(C1CCCC1)C(=O)c1ccccc1S2)c1ccccc1 | -5% | · | -64* | 0% | -8%
N#CC(C#N)=C1C=CC=CN1/C(=C\c1ccco1)C(=O)c1ccccc1 | ? | ? | -100* | ? | ?
CC1(C)CC(=O)c2cc(C(=O)Nc3cccc4ccccc34)c(=O)[nH]c2C1 | -22% | · | · | · | -19%
COc1ccccc1C(=O)N1CCC(c2noc(-c3ccc(S(=O)(=O)N4CCCC4)cc3)n2)CC1 | -25% | · | -84* | ? | -30%
Cc1ccccc1C(=O)/C(C#N)=N/Nc1c(C)n(C)n(-c2ccccc2)c1=O | ? | ? | -88* | -32% | ?
CCc1ccc(Oc2nnnn2-c2ccc(C(N)=O)cc2)cc1 | · | -1% | ? | 0% | ·
Cc1c(N2C(=O)/C(=C\c3ccc(N(C)C)cc3)N(C)C2=S)c(=O)n(-c2ccccc2)n1C | 168% | -7% | -65* | -19% | i
O=C(Nc1cccc(N2CCC(NCc3cnn(-c4cccc(F)c4)c3)CC2)c1)c1ccncc1 | -3% | · | · | -30% | -23%
Nc1ccc(C(=O)N/N=C\c2cc(N=Nc3cccc4ccccc34)ccc2O)cc1 | · | 11µM* | -102* | 15% | ·
CC(=O)NCCNc1ncnc2ccc(-c3ccccc3C#N)cc12 | · | · | · | -27% | ·

High-throughput results: PubChem, National Center for Advancing Translational Sciences (NCATS)
